Reference: PubChem BioAssay
Unmarked numbers belong to inactive results. For some assays here: Entries with a potency or affinity are not part of this list. Activity calls are given as the source filed them. Unless noted, the rule behind the calls is not given here.

Columns and labels:
[1] = antimalarial activity against Dd2 strain (AID 2302;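 active = growth inhibition above 50% at the single 2 µM test dose, taken to imply half-maximal potency below 2 µM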;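 note: 0% = DMSO untreated growth and 100% = chloroquine plus artemisinin killed control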); conditions: P. falciparum Dd2 in RBCs, LDH growth readout, 72 h; at 2 µM; active compounds read high
[2] = human hepatoma cell viability loss – ATP luminescence, cytotoxicity control for P. falciparum antimalarial project, primary screen (AID 2303;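 active = inhibition above 50%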;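 note: 0% = DMSO wells and 100% = digitonin-killed cells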); conditions: HepG2 viability, 24-48 h, at 10 µM, active compounds read high
[3] = molecular target: L-lactate dehydrogenase (Plasmodium falciparum (isolate CDC / Honduras)) (UniProt Q27743); experiment: PfLDH activity inhibition – cell lysate, 3D7 strain, counter-screen for P. falciparum growth inhibition project (AID 2304);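 note: 0% = vehicle and 100% = reference inhibitor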; conditions: P. falciparum 3D7 crude extract, LDH APAD/NBT absorbance; at 2 µM; active compounds read high
[4] = inhibition of 3D7 malaria parasite growth – strain 3D7 (AID 2306);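 note: 0% = DMSO wells and 100% = chloroquine plus artemisinin control wells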; conditions: P. falciparum 3D7 erythrocytic growth, LDH absorbance, 72 h; at 2 µM; active compounds read high
[5] = molecular target: Calcium-dependent protein kinase 1 (Plasmodium falciparum (isolate 3D7)) (UniProt P62344); experiment: PfCDPK1 kinase inhibitors, biochemical, TCAMS library (AID 1159585; cut-off not given, nearly all actives have IC50 up to about 0.98 µM;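 note: inhibitors leave more ATP so luminescence rises with inhibition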); conditions: recombinant PfCDPK1, Kinase-Glo ATP depletion luminescence
[6] = molecular target: Plasmodium falciparum protein kinase 6 (PK6, PF3D7_1337100) (UniProt Q8IDW1); experiment: PfPK6 kinase inhibitors, biochemical, TCAMS library (AID 1159586); conditions: recombinant PfPK6, Kinase-Glo ATP depletion luminescence
[7] = molecular target: Protein kinase 7 (PK7), Plasmodium falciparum 3D7 (PF3D7_0213400) (UniProt Q7YTF7); experiment: inhibition of Plasmodium PK7 catalytic activity – biochemical, TCAMS antimalarial set, Kinase-Glo luminescence (AID 1159587); conditions: recombinant PfPK7, Kinase-Glo ATP depletion luminescence
[8] = molecular target: Calcium-dependent protein kinase 4 (Plasmodium falciparum (isolate 3D7)) (UniProt Q8IBS5); experiment: PfCDPK4 kinase inhibitors, biochemical, TCAMS library (AID 1159588; cut-off not given, nearly all actives have IC50 up to about 0.91 µM); conditions: recombinant PfCDPK4, Kinase-Glo ATP depletion luminescence
Sequence of Calcium-dependent protein kinase 4 (Plasmodium falciparum (isolate 3D7)) (Q8IBS5 whole entry, looked up): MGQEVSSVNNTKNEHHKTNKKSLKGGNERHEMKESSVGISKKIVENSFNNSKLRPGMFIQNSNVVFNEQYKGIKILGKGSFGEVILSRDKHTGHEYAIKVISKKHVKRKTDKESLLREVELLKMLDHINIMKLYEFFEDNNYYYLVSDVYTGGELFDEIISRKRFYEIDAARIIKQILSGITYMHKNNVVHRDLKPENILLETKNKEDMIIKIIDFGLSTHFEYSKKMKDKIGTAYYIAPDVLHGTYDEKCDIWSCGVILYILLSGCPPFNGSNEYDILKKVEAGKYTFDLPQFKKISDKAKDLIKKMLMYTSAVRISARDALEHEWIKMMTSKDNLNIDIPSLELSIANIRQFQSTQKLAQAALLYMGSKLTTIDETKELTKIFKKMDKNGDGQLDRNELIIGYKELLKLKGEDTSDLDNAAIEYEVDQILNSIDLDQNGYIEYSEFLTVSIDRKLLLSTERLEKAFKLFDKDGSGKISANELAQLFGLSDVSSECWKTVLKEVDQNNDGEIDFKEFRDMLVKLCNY

Sequence of L-lactate dehydrogenase (Plasmodium falciparum (isolate CDC / Honduras)) (Q27743 whole entry, looked up): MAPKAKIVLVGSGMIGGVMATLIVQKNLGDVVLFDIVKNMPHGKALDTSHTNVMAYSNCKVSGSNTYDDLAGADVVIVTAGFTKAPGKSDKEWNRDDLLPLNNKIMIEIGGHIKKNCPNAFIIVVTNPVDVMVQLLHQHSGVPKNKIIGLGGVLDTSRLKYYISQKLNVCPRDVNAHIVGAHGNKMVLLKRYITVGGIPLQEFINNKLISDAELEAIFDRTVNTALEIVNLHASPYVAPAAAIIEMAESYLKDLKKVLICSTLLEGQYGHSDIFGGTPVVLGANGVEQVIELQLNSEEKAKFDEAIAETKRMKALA
Sequence of Plasmodium falciparum protein kinase 6 (PK6, PF3D7_1337100) (Q8IDW1 1-305): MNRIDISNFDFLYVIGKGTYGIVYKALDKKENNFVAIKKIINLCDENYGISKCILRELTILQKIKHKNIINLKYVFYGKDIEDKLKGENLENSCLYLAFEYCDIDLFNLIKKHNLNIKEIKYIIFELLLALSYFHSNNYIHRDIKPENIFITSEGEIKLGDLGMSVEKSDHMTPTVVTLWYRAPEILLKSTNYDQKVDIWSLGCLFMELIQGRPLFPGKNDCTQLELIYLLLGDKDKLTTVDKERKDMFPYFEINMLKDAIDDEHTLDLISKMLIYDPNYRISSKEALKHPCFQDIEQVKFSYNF
Sequence of Calcium-dependent protein kinase 1 (Plasmodium falciparum (isolate 3D7)) (P62344 whole entry, looked up): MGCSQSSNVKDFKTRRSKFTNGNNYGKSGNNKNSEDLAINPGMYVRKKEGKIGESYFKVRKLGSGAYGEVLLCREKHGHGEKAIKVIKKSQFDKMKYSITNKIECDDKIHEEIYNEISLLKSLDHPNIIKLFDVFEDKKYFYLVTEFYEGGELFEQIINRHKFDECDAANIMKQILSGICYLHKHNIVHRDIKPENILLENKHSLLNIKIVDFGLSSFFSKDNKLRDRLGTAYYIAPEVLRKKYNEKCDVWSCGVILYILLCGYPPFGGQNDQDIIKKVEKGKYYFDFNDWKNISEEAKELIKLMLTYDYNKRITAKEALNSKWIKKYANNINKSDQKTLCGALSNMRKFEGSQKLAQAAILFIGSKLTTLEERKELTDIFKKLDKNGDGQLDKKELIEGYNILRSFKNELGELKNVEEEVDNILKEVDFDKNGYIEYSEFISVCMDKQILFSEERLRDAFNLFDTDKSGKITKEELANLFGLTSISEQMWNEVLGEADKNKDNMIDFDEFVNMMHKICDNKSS
Sequence of Protein kinase 7 (PK7), Plasmodium falciparum 3D7 (PF3D7_0213400) (Q7YTF7 1-343): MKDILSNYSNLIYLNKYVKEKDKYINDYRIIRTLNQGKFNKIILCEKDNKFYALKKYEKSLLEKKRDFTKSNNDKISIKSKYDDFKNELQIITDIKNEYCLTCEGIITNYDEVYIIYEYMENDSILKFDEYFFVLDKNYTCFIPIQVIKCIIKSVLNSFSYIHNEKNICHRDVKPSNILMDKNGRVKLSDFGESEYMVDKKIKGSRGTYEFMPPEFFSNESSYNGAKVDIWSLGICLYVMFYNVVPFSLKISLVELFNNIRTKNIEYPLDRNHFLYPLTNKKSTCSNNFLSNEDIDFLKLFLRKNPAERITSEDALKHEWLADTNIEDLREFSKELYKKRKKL

Row | Structure (SMILES) | growth inhibition [1] | inhibition [2] | inhibition [3] [%] | growth inhibition [4] | outcome [5] | outcome [6] | outcome [7] | outcome [8]
1 | Cc1noc(C)c1-c1cccc(CNCc2ccc(-c3ccc(-c4nc5ccc(C(F)(F)F)cc5[nH]4)s3)cc2)c1 | 99% (active) | 54% (active) | 3 | 102% (active) | inactive | inactive | inactive | inactive
2 | CCC(Cc1cnc2nc(N)nc(N)c2n1)c1ccc(C(=O)N[C@@H](CCC(=O)O)C(=O)O)cc1 (stereo not given in full) | 98% (active) | 64% (active) | -2 | 93% (active) | inactive | inactive | inactive | inactive
3 | c1ccc(Oc2ccc(Nc3ccnc4cc(-c5ccc(CN6CCNCC6)o5)ccc34)cc2)nc1 | 99% (active) | 7% | -1 | 100% (active) | inactive | inactive | inactive | inactive
4 | CN(C)Cc1cccc(-c2cnc(N)c(-c3nc4ccc(S(C)(=O)=O)cc4[nH]3)c2)c1 | 61% (active) | 27% | -2 | 100% (active) | inactive | inactive | inactive | inactive
5 | Cc1ccc(CN2CCCN(Cc3cccc(NC(=O)c4cc5ccccc5s4)c3)CC2)cc1 | 28% | 32% | -3 | 87% (active) | inactive | inactive | inactive | inactive
6 | CN(C)c1ccc(C=C2SC(=O)NC2=Nc2ccccc2)cc1 | 96% (active) | 42% | 6 | 97% (active) | inactive | inactive | inactive | inactive
7 | CNCCNCc1cccc(-c2ccc(-c3nc4ccccc4[nH]3)cc2)c1 | 27% | 13% | -6 | 99% (active) | inactive | inactive | inactive | inactive
8 | CCCCCCCN1CC[C@@H](CCC(O)c2ccnc3ccc(OC)cc23)[C@@H](CC)C1 (stereo not given in full) | 93% (active) | 34% | -1 | 97% (active) | inactive | inactive | inactive | inactive
9 | Cc1cc2nc(-c3ccc(OCC(=O)NCc4ccc(C(C)(C)C)cc4)cc3)[nH]c2cc1C | 0% | 11% | 2 | 94% (active) | inactive | inactive | inactive | inactive
10 | Nc1cc(-c2ccc(-c3cccs3)s2)nc2ccccc12 | 50% (active) | 32% | 5 | 100% (active) | inactive | inactive | inactive | inactive
11 | COc1ccc2ccc(F)c(CC(=O)N3CCOC(CNCc4cccc(-c5ccc(F)cc5)n4)C3)c2n1 (stereo not given) | 1% | 5% | 6 | 92% (active) | inactive | inactive | inactive | inactive
12 | Cc1c(CNCCCNc2nc3ccncc3[nH]2)sc(Br)c1Br | 1% | -10% | 3 | 87% (active) | inactive | inactive | inactive | inactive
13 | CC1(C)CCC(=Cc2ccc(Cl)cc2)CC1(O)Cn1ccnc1 (stereo not given) | 74% (active) | 0% | -4 | 99% (active) | inactive | inactive | inactive | inactive
14 | Cc1cc(N2CCCC2)nc(Nc2ccc(NC(=O)C(C)(C)C)cc2)n1 | 15% | 24% | 2 | 95% (active) | inactive | inactive | inactive | inactive
15 | CCOC(=O)c1cncc(/C=C/c2cc(C)cnc2N)c1 | 3% | 4% | -4 | 86% (active) | inactive | inactive | inactive | inactive
16 | Cc1cccc2[nH]c(-c3ccc(-c4ccc(CNCCCN5CCCC5=O)cc4)s3)nc12 | 43% | 17% | 2 | 101% (active) | inactive | inactive | inactive | inactive
17 | COc1ccccc1Cn1ccnc1SCC(=O)Nc1cc(C(F)(F)F)ccc1Cl | 97% (active) | 12% | 1 | 96% (active) | inactive | inactive | inactive | inactive
18 | COC(=O)c1cccc(CNCc2ccc(-c3ccc(-c4nc5c(C)cccc5[nH]4)s3)cc2)c1 | 64% (active) | 3% | 0 | 101% (active) | inactive | inactive | inactive | inactive
19 | O=C(NCCCN1CCOCC1)c1csc(Nc2ccc(Cl)c(Cl)c2)n1 | 23% | 5% | 2 | 92% (active) | inactive | inactive | inactive | inactive
20 | CN(C)C(=O)CCCn1c(CNCCCNc2cc(=O)c3ccccc3[nH]2)cc2c(Cl)cc(Cl)cc21 | -4% | 1% | -1 | 89% (active) | inactive | inactive | inactive | inactive

Row | Structure (SMILES) | growth inhibition [1] | inhibition [2] | inhibition [3] [%] | growth inhibition [4] | outcome [5] | outcome [6] | outcome [7] | outcome [8]
21 | Cc1ccc(N2CCN(C(=O)c3cccc(-c4cncc5nc(-c6ccco6)n(C)c45)c3)CC2)nc1 | 91% (active) | -13% | -1 | 94% (active) | inactive | inactive | inactive | inactive
22 | O=C(Nc1ccc(CN2CCCCC2)cc1)c1ccc(COc2ccc([N+](=O)[O-])cc2)o1 | -3% | 12% | -1 | 86% (active) | inactive | inactive | inactive | inactive
23 | CCCCn1c(C(C)Oc2ccc(Cl)cc2Cl)nc2cc(S(N)(=O)=O)ccc21 (stereo not given) | 45% | 24% | -2 | 94% (active) | inactive | inactive | inactive | inactive
24 | Cn1cccc1CCNCc1ccc(-c2cccc(-c3nc4ccc(F)cc4[nH]3)c2)cc1 | 43% | -2% | 1 | 93% (active) | inactive | inactive | inactive | inactive
25 | CCCNCc1ccc(-c2ccc(CN(CCOC)C(=O)COc3ccccc3Cl)cc2)nc1 | 29% | -1% | -2 | 96% (active) | inactive | inactive | inactive | inactive
26 | COc1ccc2nccc([C@@H](O)CN3CCC(NC(=O)C(c4cc5ccccc5s4)N4CC(C)OC(C)C4)CC3)c2c1 (stereo not given in full) | 44% | 12% | -6 | 93% (active) | inactive | inactive | inactive | inactive
27 | c1cc(CNC2Cc3ccccc3C2)cc(-c2cnc(N3CCNCC3)nc2)c1 | 65% (active) | 43% | -9 | 93% (active) | inactive | inactive | inactive | inactive
28 | CCc1cn2c3c(cc(C(=O)N[C@@H](Cc4ccccc4)[C@H](O)CNC4CCOCC4)cc13)N(C(C)C)S(=O)(=O)CC2 | 99% (active) | 0% | -2 | 98% (active) | inactive | inactive | inactive | inactive
29 | O=C(/C=C/c1ccc(Cl)c(Cl)c1)NCCCCN1CCCN(C(=O)Nc2cc(Cl)cc(Cl)c2)CC1 | 1% | 21% | 2 | 97% (active) | inactive | inactive | inactive | inactive
30 | CNCc1ccc2nc(-c3coc(Cc4cc(Cl)ccc4OCC(C)C)n3)[nH]c2c1 | 95% (active) | 34% | 2 | 101% (active) | inactive | inactive | inactive | inactive
31 | Cc1nc2ccc3ccc(CNc4ccc(C(=O)CC(CCC(=O)O)C(=O)O)cc4)cc3c2c(=O)[nH]1 (stereo not given) | 96% (active) | 51% (active) | -1 | 95% (active) | inactive | inactive | inactive | inactive
32 | COc1ccc(NC(C)C(=O)Nc2ccc(Br)cc2)cc1S(=O)(=O)N1CCCCC1 (stereo not given) | 97% (active) | 2% | -2 | 99% (active) | inactive | inactive | inactive | inactive
33 | Cc1cc(NN=Cc2cccc(Cl)c2)c2ccccc2n1 | 100% (active) | 22% | 0 | 100% (active) | inactive | inactive | inactive | inactive
34 | CC1(C)CN(CCC2CCC(NC(=O)/C=C/c3ccc(F)cc3F)CC2)Cc2ccc(C#N)cc21 (stereo not given) | 77% (active) | 39% | -6 | 88% (active) | inactive | inactive | inactive | inactive
35 | COCCN1CCC(CNCC(C)(C)c2nc(-c3ccc(Cl)c(O)c3)c(-c3ccncc3)[nH]2)CC1 | 2% | -15% | -1 | 102% (active) | inactive | inactive | inactive | inactive
36 | O=C(Nc1ccccc1)Nc1ccc(-n2ccc(C(F)(F)F)n2)cc1 | 85% (active) | 15% | -5 | 95% (active) | inactive | inactive | inactive | inactive
37 | O=C(Nc1ccc(Cn2ncc(N3CCCNCC3)c(Cl)c2=O)cc1)Nc1ccc(F)cc1[N+](=O)[O-] | -3% | 11% | -4 | 90% (active) | inactive | inactive | inactive | inactive
38 | COc1ccc2nccc(N3CCC(SCCNCc4cc5c(cn4)OCCO5)C3)c2n1 (stereo not given) | 100% (active) | 30% | 2 | 101% (active) | inactive | inactive | inactive | inactive
39 | O=C(Nc1cccc(C(F)(F)F)c1)Nc1nc2ccc([N+](=O)[O-])cc2s1 | 76% (active) | 81% (active) | 0 | 102% (active) | inactive | inactive | inactive | inactive
40 | O=C1NC(=S)NC1=CC=Cc1ccc([N+](=O)[O-])o1 | 30% | 7% | 2 | 82% (active) | inactive | inactive | inactive | inactive
